The target of test [1] is T1, Serine/threonine-protein kinase DCLK2 (Homo sapiens) (UniProt Q8N568).
T1 sequence (whole entry): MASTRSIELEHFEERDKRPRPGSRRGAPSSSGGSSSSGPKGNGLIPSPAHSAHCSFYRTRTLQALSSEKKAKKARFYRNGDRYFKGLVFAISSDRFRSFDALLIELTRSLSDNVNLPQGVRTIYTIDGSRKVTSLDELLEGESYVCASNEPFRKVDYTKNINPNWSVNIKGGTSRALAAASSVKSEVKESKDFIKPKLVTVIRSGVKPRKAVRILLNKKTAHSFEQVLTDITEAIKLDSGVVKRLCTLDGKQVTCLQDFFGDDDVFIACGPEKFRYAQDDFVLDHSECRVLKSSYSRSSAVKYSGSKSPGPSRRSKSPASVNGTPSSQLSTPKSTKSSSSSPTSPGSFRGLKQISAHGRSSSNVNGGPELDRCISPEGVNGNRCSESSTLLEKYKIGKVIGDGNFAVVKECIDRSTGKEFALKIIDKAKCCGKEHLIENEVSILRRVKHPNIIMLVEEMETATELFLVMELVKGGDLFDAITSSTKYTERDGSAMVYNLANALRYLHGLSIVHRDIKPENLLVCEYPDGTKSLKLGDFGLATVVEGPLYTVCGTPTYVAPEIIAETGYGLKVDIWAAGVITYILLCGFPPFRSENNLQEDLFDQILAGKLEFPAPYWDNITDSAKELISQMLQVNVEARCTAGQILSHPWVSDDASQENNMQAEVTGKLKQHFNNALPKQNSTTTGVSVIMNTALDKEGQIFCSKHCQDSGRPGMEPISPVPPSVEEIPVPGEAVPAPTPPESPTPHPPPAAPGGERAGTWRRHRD
Particulars: at 0.1 µM.

The target of test [2] is T1, Serine/threonine-protein kinase DCLK2 (Homo sapiens). Particulars: at 1 µM.
For test [3], the target named is MAP kinase-activated protein kinase 2 (Homo sapiens) (UniProt P49137). As to conditions: at 0.1 µM.
For test [4] the target is unchanged. As to conditions: at 1 µM.
Test [5] deals with MAP kinase-activated protein kinase 3 (Homo sapiens) (UniProt Q16644). As to conditions: at 0.1 µM.
Test [6] shares this target. Particulars: at 1 µM.
For test [7], the target named is Serine/threonine-protein kinase MARK1 (Homo sapiens) (UniProt Q9P0L2). As to conditions: at 0.1 µM.
Test [8] has the same target. As to conditions: at 1 µM.
The target of test [9] is MAP/microtubule affinity-regulating kinase 3 (Homo sapiens) (UniProt P27448). Particulars: at 0.1 µM.
Test [10] has the same target. As to conditions: at 1 µM.
In test [11] the target is T2, MAP/microtubule affinity-regulating kinase 4 (Homo sapiens) (UniProt Q96L34).
T2 sequence (whole entry): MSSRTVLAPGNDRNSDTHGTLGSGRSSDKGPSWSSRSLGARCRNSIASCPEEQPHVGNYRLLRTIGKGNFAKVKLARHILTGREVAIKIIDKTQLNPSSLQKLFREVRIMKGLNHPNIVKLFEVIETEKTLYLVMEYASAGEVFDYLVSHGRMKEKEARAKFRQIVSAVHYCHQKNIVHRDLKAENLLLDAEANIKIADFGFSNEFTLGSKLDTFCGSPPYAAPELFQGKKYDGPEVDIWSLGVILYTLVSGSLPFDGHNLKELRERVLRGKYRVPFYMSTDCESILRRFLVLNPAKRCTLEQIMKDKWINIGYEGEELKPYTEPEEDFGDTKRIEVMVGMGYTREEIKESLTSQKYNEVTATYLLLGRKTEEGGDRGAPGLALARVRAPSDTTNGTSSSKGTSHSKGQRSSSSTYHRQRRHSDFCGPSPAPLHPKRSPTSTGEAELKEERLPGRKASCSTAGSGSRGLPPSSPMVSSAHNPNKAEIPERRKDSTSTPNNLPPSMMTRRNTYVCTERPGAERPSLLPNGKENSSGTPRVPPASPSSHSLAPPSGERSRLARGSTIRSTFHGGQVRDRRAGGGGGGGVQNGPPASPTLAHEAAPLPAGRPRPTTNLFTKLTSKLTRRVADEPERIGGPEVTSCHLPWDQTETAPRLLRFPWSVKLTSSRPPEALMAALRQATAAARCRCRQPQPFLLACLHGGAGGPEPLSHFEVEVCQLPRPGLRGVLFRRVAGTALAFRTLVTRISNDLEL
As to conditions: at 0.1 µM.

The target of test [12] is T2, MAP/microtubule affinity-regulating kinase 4 (Homo sapiens). Particulars: at 1 µM.
The target in test [13] is Maternal embryonic leucine zipper kinase (Homo sapiens) (UniProt Q14680). Particulars: at 0.1 µM.
The target is the same in test [14]. Particulars: at 1 µM.
The target of test [15] is MAP kinase-interacting serine/threonine-protein kinase 1 (Homo sapiens) (UniProt Q9BUB5). Particulars: at 0.1 µM.
Test [16] shares this target. As to conditions: at 1 µM.
Test [17] deals with MAP kinase-interacting serine/threonine-protein kinase 2 (Homo sapiens) (UniProt Q9HBH9). Particulars: at 0.1 µM.
The target is the same in test [18]. Particulars: at 1 µM.
The target in test [19] is Serine/threonine-protein kinase MARK2 (Homo sapiens) (UniProt Q7KZI7). As to conditions: at 0.1 µM.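 Note: mean percent inhibition of PAR-1Balpha kinase activity, reported from the GSK PKIS screen.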
Test [20] concerns the target Death-associated protein kinase 1 (Homo sapiens) (UniProt P53355). As to conditions: at 1 µM.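 Note: each value is a mean inhibition figure.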

Molecules are shown by their SMILES.

Sequence of MAP kinase-activated protein kinase 2 (Homo sapiens) (P49137 whole entry, looked up): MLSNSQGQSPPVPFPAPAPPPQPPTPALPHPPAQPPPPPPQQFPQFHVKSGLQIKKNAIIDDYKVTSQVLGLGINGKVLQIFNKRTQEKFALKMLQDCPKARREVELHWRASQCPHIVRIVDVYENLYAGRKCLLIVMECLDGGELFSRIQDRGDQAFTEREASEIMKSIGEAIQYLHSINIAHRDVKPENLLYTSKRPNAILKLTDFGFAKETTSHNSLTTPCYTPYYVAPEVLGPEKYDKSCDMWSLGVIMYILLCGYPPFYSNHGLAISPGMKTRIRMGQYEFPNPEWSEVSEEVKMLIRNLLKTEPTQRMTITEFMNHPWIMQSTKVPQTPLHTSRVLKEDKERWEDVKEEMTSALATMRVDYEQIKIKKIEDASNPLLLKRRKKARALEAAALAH
Sequence of MAP kinase-interacting serine/threonine-protein kinase 2 (Homo sapiens) (Q9HBH9 whole entry, looked up): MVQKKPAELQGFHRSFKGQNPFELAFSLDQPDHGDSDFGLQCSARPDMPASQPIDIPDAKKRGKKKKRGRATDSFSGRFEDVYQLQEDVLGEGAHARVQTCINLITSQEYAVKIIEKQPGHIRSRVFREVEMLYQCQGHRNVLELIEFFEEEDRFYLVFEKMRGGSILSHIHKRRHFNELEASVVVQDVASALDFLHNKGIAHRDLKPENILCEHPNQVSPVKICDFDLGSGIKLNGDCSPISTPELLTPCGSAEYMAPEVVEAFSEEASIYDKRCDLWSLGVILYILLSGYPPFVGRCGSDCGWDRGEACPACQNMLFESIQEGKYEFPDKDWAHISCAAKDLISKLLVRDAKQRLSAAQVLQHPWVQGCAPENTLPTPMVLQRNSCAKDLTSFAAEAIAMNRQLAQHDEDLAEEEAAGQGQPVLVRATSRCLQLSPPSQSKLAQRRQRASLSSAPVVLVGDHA
Sequence of Serine/threonine-protein kinase MARK1 (Homo sapiens) (Q9P0L2 whole entry, looked up): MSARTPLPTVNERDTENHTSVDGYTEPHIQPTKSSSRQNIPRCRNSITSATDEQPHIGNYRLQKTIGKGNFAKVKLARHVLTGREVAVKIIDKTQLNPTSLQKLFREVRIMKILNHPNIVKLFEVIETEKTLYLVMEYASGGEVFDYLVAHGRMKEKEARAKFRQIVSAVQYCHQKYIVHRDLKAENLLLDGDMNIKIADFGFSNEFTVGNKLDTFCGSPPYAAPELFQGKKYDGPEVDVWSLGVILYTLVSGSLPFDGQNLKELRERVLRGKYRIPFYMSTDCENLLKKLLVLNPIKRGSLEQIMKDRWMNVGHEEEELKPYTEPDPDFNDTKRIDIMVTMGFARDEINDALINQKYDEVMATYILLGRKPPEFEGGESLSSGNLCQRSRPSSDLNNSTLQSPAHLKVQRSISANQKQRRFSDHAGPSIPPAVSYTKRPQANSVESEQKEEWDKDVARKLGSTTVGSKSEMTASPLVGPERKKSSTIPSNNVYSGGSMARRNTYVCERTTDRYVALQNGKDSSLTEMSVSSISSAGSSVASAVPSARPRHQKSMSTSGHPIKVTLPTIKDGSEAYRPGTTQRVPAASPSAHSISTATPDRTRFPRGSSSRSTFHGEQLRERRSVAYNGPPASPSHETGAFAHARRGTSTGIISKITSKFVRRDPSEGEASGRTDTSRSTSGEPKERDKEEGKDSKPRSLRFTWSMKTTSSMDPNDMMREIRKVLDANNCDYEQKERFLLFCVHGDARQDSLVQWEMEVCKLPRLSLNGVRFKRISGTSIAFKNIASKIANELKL
Sequence of MAP/microtubule affinity-regulating kinase 3 (Homo sapiens) (P27448 whole entry, looked up): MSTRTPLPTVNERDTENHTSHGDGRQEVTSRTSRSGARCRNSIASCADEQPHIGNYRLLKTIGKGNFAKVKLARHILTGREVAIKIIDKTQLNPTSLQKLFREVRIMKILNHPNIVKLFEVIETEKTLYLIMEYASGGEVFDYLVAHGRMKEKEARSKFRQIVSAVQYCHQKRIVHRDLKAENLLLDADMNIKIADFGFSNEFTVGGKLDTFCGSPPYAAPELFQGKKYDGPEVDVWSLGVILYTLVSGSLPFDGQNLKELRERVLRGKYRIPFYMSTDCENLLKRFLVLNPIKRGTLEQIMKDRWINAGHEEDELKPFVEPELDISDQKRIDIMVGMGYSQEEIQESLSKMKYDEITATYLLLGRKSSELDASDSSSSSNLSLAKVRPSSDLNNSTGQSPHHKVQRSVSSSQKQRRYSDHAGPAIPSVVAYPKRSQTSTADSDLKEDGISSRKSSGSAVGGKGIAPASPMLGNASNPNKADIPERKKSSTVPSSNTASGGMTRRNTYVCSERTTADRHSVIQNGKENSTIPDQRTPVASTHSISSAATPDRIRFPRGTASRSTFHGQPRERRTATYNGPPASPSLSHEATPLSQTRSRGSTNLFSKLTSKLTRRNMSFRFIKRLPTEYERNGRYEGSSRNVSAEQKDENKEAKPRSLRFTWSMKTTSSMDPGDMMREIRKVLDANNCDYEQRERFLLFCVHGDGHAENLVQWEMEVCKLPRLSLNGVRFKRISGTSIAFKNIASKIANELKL
Sequence of Maternal embryonic leucine zipper kinase (Homo sapiens) (Q14680 whole entry, looked up): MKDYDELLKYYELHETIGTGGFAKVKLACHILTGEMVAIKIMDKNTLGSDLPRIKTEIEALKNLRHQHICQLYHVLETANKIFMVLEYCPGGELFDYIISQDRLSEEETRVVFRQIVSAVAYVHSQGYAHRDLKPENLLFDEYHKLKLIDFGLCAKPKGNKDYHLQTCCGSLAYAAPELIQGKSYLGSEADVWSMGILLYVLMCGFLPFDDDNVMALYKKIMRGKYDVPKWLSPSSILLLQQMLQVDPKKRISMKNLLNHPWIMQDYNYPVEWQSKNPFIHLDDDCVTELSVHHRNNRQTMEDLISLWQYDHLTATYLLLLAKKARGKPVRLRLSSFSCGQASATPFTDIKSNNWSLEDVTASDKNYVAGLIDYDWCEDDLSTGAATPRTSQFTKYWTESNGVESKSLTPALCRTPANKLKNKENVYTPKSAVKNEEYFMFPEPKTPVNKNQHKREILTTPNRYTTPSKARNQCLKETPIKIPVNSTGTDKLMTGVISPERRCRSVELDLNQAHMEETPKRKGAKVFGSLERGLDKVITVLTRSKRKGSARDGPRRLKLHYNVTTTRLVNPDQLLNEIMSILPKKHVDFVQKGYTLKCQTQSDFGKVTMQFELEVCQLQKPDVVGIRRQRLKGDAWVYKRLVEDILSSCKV
Sequence of Serine/threonine-protein kinase MARK2 (Homo sapiens) (Q7KZI7 whole entry): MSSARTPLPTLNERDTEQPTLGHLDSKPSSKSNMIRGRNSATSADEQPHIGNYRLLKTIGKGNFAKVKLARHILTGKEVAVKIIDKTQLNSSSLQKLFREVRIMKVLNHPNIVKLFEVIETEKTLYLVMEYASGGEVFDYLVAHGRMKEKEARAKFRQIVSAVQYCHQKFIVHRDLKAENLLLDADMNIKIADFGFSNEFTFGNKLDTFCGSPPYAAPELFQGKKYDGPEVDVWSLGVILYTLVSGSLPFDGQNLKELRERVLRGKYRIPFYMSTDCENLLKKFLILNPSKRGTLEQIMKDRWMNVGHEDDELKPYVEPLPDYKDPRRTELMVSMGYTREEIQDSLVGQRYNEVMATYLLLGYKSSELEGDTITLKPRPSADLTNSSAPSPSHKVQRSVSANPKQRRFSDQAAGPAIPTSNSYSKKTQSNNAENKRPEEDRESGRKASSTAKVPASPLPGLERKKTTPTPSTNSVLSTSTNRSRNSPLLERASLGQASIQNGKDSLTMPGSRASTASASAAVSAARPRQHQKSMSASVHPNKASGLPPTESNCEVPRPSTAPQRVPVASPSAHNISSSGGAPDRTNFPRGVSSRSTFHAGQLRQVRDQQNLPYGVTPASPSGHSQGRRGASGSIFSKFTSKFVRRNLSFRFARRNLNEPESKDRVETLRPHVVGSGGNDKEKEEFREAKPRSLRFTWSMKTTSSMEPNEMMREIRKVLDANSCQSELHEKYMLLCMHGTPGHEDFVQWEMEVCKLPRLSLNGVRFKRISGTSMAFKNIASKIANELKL
Sequence of MAP kinase-interacting serine/threonine-protein kinase 1 (Homo sapiens) (Q9BUB5 whole entry, looked up): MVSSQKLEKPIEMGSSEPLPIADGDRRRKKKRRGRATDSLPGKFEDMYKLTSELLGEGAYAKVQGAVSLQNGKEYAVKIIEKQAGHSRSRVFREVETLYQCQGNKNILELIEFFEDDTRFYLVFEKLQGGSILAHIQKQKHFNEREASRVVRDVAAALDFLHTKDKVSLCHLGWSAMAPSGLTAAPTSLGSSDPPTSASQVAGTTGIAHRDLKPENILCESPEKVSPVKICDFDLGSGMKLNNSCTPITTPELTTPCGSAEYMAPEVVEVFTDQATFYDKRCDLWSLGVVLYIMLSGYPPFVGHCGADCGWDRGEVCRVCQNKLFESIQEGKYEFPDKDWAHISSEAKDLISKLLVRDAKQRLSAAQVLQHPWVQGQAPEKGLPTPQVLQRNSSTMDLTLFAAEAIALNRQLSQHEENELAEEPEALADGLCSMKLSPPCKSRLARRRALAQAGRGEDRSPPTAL
Sequence of MAP kinase-activated protein kinase 3 (Homo sapiens) (Q16644 whole entry, looked up): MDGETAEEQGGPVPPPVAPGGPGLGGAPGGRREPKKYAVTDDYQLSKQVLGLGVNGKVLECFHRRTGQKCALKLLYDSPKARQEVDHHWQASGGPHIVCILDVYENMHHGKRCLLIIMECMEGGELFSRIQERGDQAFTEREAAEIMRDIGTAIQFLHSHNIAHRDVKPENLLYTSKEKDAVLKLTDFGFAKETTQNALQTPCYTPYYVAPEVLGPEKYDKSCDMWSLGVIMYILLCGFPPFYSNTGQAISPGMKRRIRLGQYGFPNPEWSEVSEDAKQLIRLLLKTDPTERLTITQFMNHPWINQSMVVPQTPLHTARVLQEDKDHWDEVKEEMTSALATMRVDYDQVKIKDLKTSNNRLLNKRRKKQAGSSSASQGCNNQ

For `O=C1Nc2ccc(C(=O)c3ccco3)cc2C1=Cc1cc(Cl)c(O)c(Cl)c1`, the inhibition (in general, the relative decrease from the control value, in per cent) stood at 1% in [1]; 6.57% in [2]; 1.24% in test [3]; 0.24% in test [4]; 3.31% in test [5]; 2.14% in [6]. For the same compound, the inhibition is 3.54% in [7]; 14.2% in test [8]; 4.74% in test [9]; 8.65% in [10]; 1.71% in test [11]; 6.69% in test [12]. Besides, the inhibition came out at 4.89% in test [13]; 17.8% in [14]; 4.13% in [15]; 11.5% in test [16]; 6.52% in test [17]; 34.7% in [18]. In test [19], the inhibition is 2.14%.
As for `CC(C)=Cc1cccc2c1/C(=N/Nc1ccc(S(N)(=O)=O)cc1)C(=O)N2`, the inhibition in [20] was found to be 10.2%; in [1], 0.25%; in test [3] it was 3.53%; in test [4], 3.71%; in test [5], 7.64%; in test [6], 7.15%. Moreover, the inhibition in test [7] amounted to 2.11%; in test [8], 24.8%; in [9], 2.08%; in test [10], 20.6%; in test [11] it was 1.89%; in test [12], 20%. In addition, the inhibition in test [13] was 0.98%; in test [14] it was 25.6%; in test [15], 0.23%; in [16], 7.18%; in test [17], 1.9%; in test [18], 4.65%. Besides, the inhibition in test [19] worked out at 1.87%.
In the case of `Cc1nnc(-c2ccc(C)c(-c3ccc(C(=O)Nc4cccc(C#N)c4)cc3)c2)o1`, the inhibition in [20] worked out at 2.66%; in [1], 0.99%; in test [3] it was 1.02%; in test [4] it was 0.1%; in [5], 5.27%; in test [6], 16.3%. Also, the inhibition in test [7] is 1.96%; in test [8] it was 4.25%; in test [9], 2.09%; in test [10], 4.82%; in test [11] it was 0.41%; in [12], 1.13%. Also, the inhibition in [13] was -0.46%; in test [14] it was 6.64%; in test [15], 1.54%; in [16], 4.88%; in [17], 0.9%; in test [18], 3.32%. Besides, the inhibition in test [19] is -1.11%.
With `COc1cc2ncn(-c3cc(O[C@@H](C)c4ccccc4Cl)c(C(N)=O)s3)c2cc1OC`, the inhibition in test [20] was 8.9%; in [1], -1.19%; in test [2] it was 3.6%; in [3], 5.43%; in test [4], 5%; in [5], 9.03%. For the same compound, the inhibition turned out to be 10.9% in test [6]; 4.26% in test [7]; 9.07% in [8]; 4.06% in [9]; 8.06% in [10]; 2.88% in test [11]. Also, the inhibition in test [12] is 7.69%; in test [13] it was 4.41%; in [14] it was 9.71%; in test [15], 1.25%; in [16], 2.74%; in test [17] it was -0.9%. The inhibition in [18] came out at 7.84%; in [19], 1.49%.
Take `CS(=O)(=O)Nc1ccc(N/C=C2\C(=O)Nc3ccccc32)cc1`: the inhibition in [20] is -2.55%; in test [1], -2.55%; in test [2], -4.45%; in test [3] it was -1.85%; in test [4], -1.69%; in test [5], -2.11%. Moreover, the inhibition was -2.88% in test [6]; 3.85% in test [7]; 23.8% in [8]; 0.83% in test [9]; 16.1% in test [10]; 3.29% in test [11]. Moreover, the inhibition is 18.9% in test [12]; -1.64% in [13]; 20.9% in test [14]; -0.49% in test [15]; -0.33% in test [16]; 0.01% in [17]. Further, the inhibition worked out at 5.59% in [18] and 2.67% in [19].
As to `CS(=O)(=O)CCN(CC#N)Cc1ccc(-c2ccc3ncnc(Nc4ccc(OCc5cccc(F)c5)c(Cl)c4)c3c2)o1`, the inhibition in test [20] was -1.52%; in test [1] it was -4.32%; in test [2] it was -2.59%; in test [3], 0.26%; in [4] it was 0.64%; in test [5], 0.54%. The inhibition in test [6] is -0.02%; in test [7] it was 0.76%; in [8], -0.29%; in [10], -0.24%; in test [11], 0.8%; in test [12], -0.12%. In addition, the inhibition in [13] amounted to 3.85%; in test [14] it was 8.4%; in [15] it was 1.32%; in test [16], 5.64%; in test [17], 2.33%; in test [18] it was 11.5%. Moreover, in [19], the inhibition was -0.92%.
Turning to `NC(=O)c1cccc(Nc2nccc(Nc3cccc4[nH]ncc34)n2)c1`, the inhibition in test [20] was 0.2%; in test [2], 0.29%; in test [3], -2.49%; in test [4], -2.06%; in test [5], -2.55%; in test [6], -2.42%. Besides, the inhibition in test [7] was -1.84%; in test [8], 11.7%; in [9] it was 2.03%; in test [10], 11.9%; in test [11] it was 1.34%; in test [12], 11.8%. The inhibition in [13] is -1.78%; in test [14] it was 8.97%; in [15] it was 0.69%; in test [16] it was 25.3%; in [17], 0.64%; in test [18] it was 23.7%. The inhibition in test [19] came to 0.92%.

The record behind these values is ChEMBL document CHEMBL1961873, “Compounds: GSK PKIS; Assays: Nanosyn kinase panel” (2012).
